Assay [1] has as its system Plasmodium falciparum Sir2 (PF13_0152, Sir2A). Description: pfSir2 binders on small-molecule microarrays, primary screen, biochemical, small-molecule microarray, 635 nm fluorescence (AID 1098).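 Further: score merges spot fluorescence intensity with its signal-to-noise ratio.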 The following applies: small-molecule microarray binding, fluorescence 635 nm; higher = more signal.
Assay [2] in a line: small-molecule microarray binders of probe aDKK1, primary screen, biochemical, biotinylated probe, 635/667 nm fluorescence (AID 1099).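 Further: score merges 667nm spot fluorescence with signal to noise across triplicate slides.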 The following applies: higher = more signal.
Assay [3] in a line: small-molecule microarray binders of probe aCHRDL2, primary screen, biochemical, biotinylated probe, 635/667 nm fluorescence (AID 1100). The following applies: higher = more signal.
A short description of assay [4]: splicing luciferase reporter signal modulators, primary screen, spliceosome inhibition project, cell-based, HEK293, splice +/- reporter (AID 1101).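 Further: HEK293 cells carrying a splicing-competent luciferase reporter gene; test concentration not given here.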 The following applies: luminescence, 24 h, higher = more signal, called active from +8 up or from −8 down. On the technique in general: In a reporter assay the amount or activity of a reporter protein is the signal.
The target in assay [5] is Fibroblast growth factor 10 (Homo sapiens) (UniProt O15520). The assay is described as follows: FGF10 binders on small-molecule microarrays, primary screen, biochemical, small-molecule microarray, 635 nm fluorescence (AID 1102). The following applies: FGF10 binding, fluorescence 635 nm, higher = more signal.
Chain of Fibroblast growth factor 10 (Homo sapiens) (O15520 whole entry, looked up): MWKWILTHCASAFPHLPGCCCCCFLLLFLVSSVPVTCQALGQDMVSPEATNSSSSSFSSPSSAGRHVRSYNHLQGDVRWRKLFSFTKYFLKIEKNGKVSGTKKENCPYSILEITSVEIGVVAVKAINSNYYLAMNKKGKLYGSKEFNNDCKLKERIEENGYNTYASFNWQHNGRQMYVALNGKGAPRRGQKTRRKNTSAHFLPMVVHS
For assay [6], the system named is glycogen synthase kinase-3 (GSK3A per assay name; protocol says GSK3B). Description: GSK3 binders on small-molecule microarrays, primary screen, biochemical, small-molecule microarray, 635 nm fluorescence, GSK3A (AID 1103). Further: the record names both GSK3A and GSK3B. The following applies: small-molecule microarray binding, fluorescence 635 nm; higher = more signal.
Assay [7] deals with Epidermal growth factor receptor (Homo sapiens) (UniProt P00533). The assay is described as follows: EGFR binders on small-molecule microarrays, primary screen, biochemical, small-molecule microarray, 635 nm fluorescence (AID 1104).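 Further: score merges 667 nm emission intensity with spot signal to noise over triplicate slides.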 The following applies: EGFR binding, higher = more signal.
Chain of Epidermal growth factor receptor (Homo sapiens) (P00533 whole entry, looked up): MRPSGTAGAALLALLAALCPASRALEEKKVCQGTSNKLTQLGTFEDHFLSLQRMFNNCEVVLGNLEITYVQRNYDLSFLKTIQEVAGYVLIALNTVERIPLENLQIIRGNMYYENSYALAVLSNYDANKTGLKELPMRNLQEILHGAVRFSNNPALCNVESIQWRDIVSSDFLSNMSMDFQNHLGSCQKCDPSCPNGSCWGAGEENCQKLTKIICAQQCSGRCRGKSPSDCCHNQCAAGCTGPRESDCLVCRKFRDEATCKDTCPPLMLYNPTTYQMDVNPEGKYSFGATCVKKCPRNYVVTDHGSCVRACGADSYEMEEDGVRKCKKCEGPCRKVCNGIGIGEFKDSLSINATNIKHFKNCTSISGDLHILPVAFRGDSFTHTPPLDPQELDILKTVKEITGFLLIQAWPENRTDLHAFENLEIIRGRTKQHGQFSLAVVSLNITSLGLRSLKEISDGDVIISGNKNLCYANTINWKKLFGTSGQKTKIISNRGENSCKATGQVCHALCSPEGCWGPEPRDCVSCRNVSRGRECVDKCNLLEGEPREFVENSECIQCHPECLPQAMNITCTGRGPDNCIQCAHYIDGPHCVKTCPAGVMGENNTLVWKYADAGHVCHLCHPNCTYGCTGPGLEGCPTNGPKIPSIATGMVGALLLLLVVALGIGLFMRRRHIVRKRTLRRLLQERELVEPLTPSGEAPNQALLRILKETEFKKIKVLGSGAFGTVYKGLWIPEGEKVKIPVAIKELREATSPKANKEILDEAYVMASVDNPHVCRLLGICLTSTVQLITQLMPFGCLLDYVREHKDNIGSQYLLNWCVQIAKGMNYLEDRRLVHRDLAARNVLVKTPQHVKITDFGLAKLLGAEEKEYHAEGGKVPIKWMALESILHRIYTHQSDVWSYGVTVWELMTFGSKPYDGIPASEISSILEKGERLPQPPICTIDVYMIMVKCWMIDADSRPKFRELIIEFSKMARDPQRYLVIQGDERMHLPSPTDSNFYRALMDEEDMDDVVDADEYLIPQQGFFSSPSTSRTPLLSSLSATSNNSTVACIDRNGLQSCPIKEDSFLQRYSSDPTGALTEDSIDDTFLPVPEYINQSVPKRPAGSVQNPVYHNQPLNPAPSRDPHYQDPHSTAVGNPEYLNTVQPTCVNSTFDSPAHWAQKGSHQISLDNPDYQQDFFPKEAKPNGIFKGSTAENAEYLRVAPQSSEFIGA
In assay [8] the target is Follistatin-related protein 3 (Homo sapiens) (UniProt O95633). Description: FSTL3 binders on small-molecule microarrays, primary screen, biochemical, small-molecule microarray, 635 nm fluorescence (AID 1105).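 Further: score merges emission near 667 nm and signal to noise per printed spot across three slides.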 The following applies: FSTL3 binding, higher = more signal.
Chain of Follistatin-related protein 3 (Homo sapiens) (O95633 whole entry, looked up): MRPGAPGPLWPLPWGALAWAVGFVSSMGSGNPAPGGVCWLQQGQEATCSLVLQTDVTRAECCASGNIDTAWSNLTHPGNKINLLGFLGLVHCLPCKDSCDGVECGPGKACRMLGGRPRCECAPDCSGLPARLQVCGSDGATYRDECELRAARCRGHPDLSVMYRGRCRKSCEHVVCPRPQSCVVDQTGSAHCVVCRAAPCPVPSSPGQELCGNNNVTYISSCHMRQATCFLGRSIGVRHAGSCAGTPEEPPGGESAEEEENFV
Assay [9] concerns the target Dickkopf-related protein 1 (Homo sapiens) (UniProt O94907). Description: DKK1 binders on small-molecule microarrays, primary screen, biochemical, small-molecule microarray, 635 nm fluorescence scan (AID 1106).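 Further: score merges emission near 667 nm with signal to noise over three replicate slides.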 The following applies: DKK1 binding, higher = more signal.
In assay [10] the test system is Inhibin beta A chain (activin A). The assay is described as follows: INHBA (activin A) binders on microarrays, primary screen, biochemical, small-molecule microarray, 635 nm fluorescence scan (AID 1107).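 Further: mouse activin A protein probed at 4.33 µg/mL on printed slides; score merges bound-protein fluorescence near 667 nm with spot signal-to-noise.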 The following applies: small-molecule microarray binding, higher = more signal.
For assay [11], the system named is Human papillomavirus type 1a protein E7 (residues 44-93). The assay is described as follows: HPV1a E7 fragment binders on microarrays, primary screen, biochemical, small-molecule microarray, residues 44-93, 635 nm fluorescence (AID 1108).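 Further: E7 fragment applied at 1 µg/mL in TBST for 1 h at 4 C; score combines spot fluorescence with its signal to noise ratio.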 The following applies: small-molecule microarray binding, fluorescence 635 nm; higher = more signal.
Assay [12] can be described thus: modulators of HCV replicon luciferase signal, primary screen, HCV replication inhibitor project, Huh7 cells, luciferase reporter (AID 1109).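 Further: huh7 hepatoma cells harbouring a luciferase neomycin HCV replicon reporter; luciferase luminescence as measure of HCV replicon replication; test concentration not given here.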 The following applies: 48 h, higher = more signal.
Assay [13] concerns the target Left-right determination factor 2 (Homo sapiens) (UniProt O00292). Description: LEFTY2 binders on small-molecule microarrays, primary screen, biochemical, small-molecule microarray, 635 nm fluorescence scan (AID 1110). The following applies: LEFTY2 binding, higher = more signal.
Assay [14] has as its target Calmodulin-1 (Homo sapiens) (UniProt P0DP23). The assay is described as follows: CALM1 binders on microarrays, EGTA buffer, profiling panel, biochemical, small-molecule microarray, Cy5-labelled CALM1 (AID 1111).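 Further: labelled calmodulin applied in Tris saline Tween buffer holding calcium plus EGTA and DTT.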 The following applies: Cy5-CALM1 binding fluorescence, higher = more signal.
For assay [15] the target is unchanged. Description: calcium-bound CALM1 binders on microarrays, profiling panel, artefact control for SMM control-protein annotation, biochemical, small-molecule microarray, Cy5-labelled CALM1, plus calcium (AID 1112).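 Further: score merges spot fluorescence with signal to noise from triplicate slides.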 The following applies: Cy5-CALM1 binding fluorescence, higher = more signal.
Assay [16] in a line: small-molecule microarray binders of probe aWnt5a, primary screen, biochemical, biotinylated probe, 635/667 nm fluorescence (AID 1113).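 Further: score merges 667 nm fluorescence intensity with signal-to-noise per printed feature.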 The following applies: higher = more signal.
Assay [17] is described as follows: small-molecule microarray binders of probe aShh, primary screen, biochemical, biotinylated probe, 635/667 nm fluorescence (AID 1114).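 Further: probe is biotin-labelled aShh protein from a stem cell growth factor screen; measures binding of labelled protein to compounds printed on the slide; score merges feature fluorescence at 667 nm with signal-to-noise.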 The following applies: higher = more signal.
Assay [18] can be described thus: small-molecule microarray binders of probe aNog, primary screen, biochemical, biotinylated probe, 635/667 nm fluorescence (AID 1115).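 Further: probe is biotinylated aNog protein used at 0.15 µg/mL for 1 h at 4 C; z-score combines 667 nm fluorescence of each spot with its signal to noise.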 The following applies: higher = more signal.
In assay [19] the target is Torsin-1A-interacting protein 1 (Homo sapiens) (UniProt Q5JTV8). The assay is described as follows: LAP1 binders from COS7 cell lysate, primary screen, small-molecule microarray, 635/667 nm fluorescence (AID 1116). The following applies: COS7-hLAP1 lysate binding, 635 nm fluorescence, higher = more signal.
Chain of Torsin-1A-interacting protein 1 (Homo sapiens) (Q5JTV8 whole entry, looked up): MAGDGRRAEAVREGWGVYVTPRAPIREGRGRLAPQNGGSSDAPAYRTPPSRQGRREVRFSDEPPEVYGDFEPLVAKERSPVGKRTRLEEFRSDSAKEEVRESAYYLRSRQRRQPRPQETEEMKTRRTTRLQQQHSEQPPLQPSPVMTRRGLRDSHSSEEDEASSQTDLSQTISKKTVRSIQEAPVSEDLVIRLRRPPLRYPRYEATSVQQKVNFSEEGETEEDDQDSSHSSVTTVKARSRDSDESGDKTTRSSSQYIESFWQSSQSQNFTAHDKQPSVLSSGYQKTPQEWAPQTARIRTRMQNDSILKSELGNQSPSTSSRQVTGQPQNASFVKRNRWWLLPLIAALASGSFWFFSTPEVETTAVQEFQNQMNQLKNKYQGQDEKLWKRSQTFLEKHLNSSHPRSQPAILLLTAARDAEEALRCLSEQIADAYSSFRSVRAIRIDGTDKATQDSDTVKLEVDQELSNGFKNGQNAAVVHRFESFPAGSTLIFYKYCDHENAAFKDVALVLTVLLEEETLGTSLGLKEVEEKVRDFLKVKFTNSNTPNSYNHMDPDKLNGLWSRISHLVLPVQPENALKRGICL
Assay [20] concerns the target Alpha-bungarotoxin (Bungarus multicinctus) (UniProt P60615). Description: alpha-bungarotoxin binders on microarray, profiling panel, artefact control for SMM control protein annotation, biochemical, small-molecule microarray, Alexa647 label, 635/667 nm fluorescence (AID 1117). The following applies: alpha-BTX-A647 binding fluorescence, higher = more signal.

In PubChem BioAssay one finds composite z-score and z-score data, which are given here for five compounds.

The source made the active and inactive calls.

Chain of Dickkopf-related protein 1 (Homo sapiens) (O94907 whole entry, looked up): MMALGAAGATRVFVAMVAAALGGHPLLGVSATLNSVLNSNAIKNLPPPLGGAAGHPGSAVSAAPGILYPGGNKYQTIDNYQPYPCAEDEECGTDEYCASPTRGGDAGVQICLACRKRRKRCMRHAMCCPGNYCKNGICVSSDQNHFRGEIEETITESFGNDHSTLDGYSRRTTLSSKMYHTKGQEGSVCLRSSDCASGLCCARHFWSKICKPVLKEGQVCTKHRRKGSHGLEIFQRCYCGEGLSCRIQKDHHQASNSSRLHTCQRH
Chain of Left-right determination factor 2 (Homo sapiens) (O00292 whole entry, looked up): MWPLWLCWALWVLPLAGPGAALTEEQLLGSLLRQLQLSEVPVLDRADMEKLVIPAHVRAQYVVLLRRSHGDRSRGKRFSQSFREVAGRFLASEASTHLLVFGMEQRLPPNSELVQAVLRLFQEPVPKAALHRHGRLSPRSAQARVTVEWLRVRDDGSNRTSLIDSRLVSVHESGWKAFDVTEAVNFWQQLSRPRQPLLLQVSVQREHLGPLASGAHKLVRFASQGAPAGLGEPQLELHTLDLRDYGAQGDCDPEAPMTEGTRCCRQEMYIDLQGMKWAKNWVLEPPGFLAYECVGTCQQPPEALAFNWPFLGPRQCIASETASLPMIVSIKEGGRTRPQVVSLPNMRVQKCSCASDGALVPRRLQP
Chain of Alpha-bungarotoxin (Bungarus multicinctus) (P60615 whole entry, looked up): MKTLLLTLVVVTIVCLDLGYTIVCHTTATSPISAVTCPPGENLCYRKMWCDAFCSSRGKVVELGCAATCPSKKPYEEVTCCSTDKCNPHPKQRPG

As for `C=CC[C@]1(C(=O)NCCN2CCOCC2)N=C(c2ccc(OCCCO)cc2)O[C@H]1c1ccccc1`, the composite z-score was 1.52 in assay [1]; -0.0845 in assay [2]; 0.942 in [3]; 0.3 in assay [5]; 0.866 in assay [6]; -0.0911 in assay [7]. For the same compound, the composite z-score in assay [8] was found to be 0.281; in assay [9] it was 0.418; in assay [10], 0.772; in assay [11], 1.35; in assay [13], 0.66; in assay [14] it was 0.0631. For the same compound, the composite z-score in assay [15] is -0.442; in [16] it was 0.212; in assay [17], 0.398; in assay [18], -0.103; in assay [19], 1.24; in [20], 0.429. The z-score was -0.4 (inactive) in assay [4] and -0.633 in assay [12].
For `CN1C2C=C(c3ccc(CO)cc3)C(C3C(=O)N(C(N)=O)C(=O)C32)C1C1CC1` (stereo not given), the composite z-score is 0.261 in [1]; -0.202 in assay [2]; 0.0427 in assay [3]; -0.241 in assay [5]; -0.32 in assay [6]; -0.127 in assay [7]. Also, the composite z-score was -0.722 in [8]; -0.188 in assay [9]; -0.586 in assay [10]; 0.249 in [11]; -0.423 in [13]; -0.273 in [14]. Besides, the composite z-score in [15] was -0.915; in [16], -0.176; in [17], -0.229; in [18] it was -0.226; in assay [19], 0.192; in assay [20], 0.334. Moreover, the values for the z-score in [4] and in assay [12] were 0.0567 (inactive) and -0.31, respectively.
`C#CCN(C(=O)OC(C)(C)C)[C@H](CO)c1ccccc1`: the composite z-score in assay [1] was -0.223; in [2], -0.331; in assay [3], -0.601; in assay [5], 0.286; in assay [6], 0.419; in assay [7], 0.258. Also, the composite z-score in [8] is -0.0195; in assay [9], 0.226; in assay [10] it was -0.415; in assay [11], 0.486; in assay [13], 0.353; in assay [14] it was -0.528. In addition, the composite z-score in assay [15] was -0.964; in [16] it was -0.18; in assay [17], -0.138; in [18] it was -0.141; in assay [19], 0.391; in assay [20], 0.0876. Besides, the z-score in assay [4] was 0.234 (inactive); in [12], 0.712.
As to `COC(=O)[C@@]1(Cc2ccccc2)[C@H]2c3cc(C(=O)N(C)C)n(Cc4ccc(Cl)c(C(F)(F)F)c4)c3C[C@H]2CN1C(=O)c1ccccc1`, the composite z-score in assay [1] amounted to 0.685; in assay [2] it was 0.841; in [3], 1.02; in assay [5], 1.37; in [6], 1.31; in [7], 0.603. Further, the composite z-score worked out at 1.45 in assay [8]; 0.283 in [9]; 1.29 in assay [10]; 1.37 in [11]; 0.533 in assay [13]; 1.49 in [14]. The composite z-score is 1.06 in assay [15]; 0.315 in [16]; 1.24 in assay [17]; 1.91 in assay [18]; 0.636 in [19]; 0.995 in assay [20]. The results for the z-score in assay [4] and in [12] were -1.45 (inactive) and -2.61, respectively.
For the compound `COC(=O)C(CC#Cc1ccc2c(c1)[C@]1(C(=O)N2)[C@H](C(=O)NC[C@H](O)c2ccccc2)[C@H]2C(=O)O[C@H](c3ccccc3)[C@H](c3ccccc3)N2[C@@H]1c1ccc(O)cc1)C(=O)OC`, the composite z-score in assay [1] was 0.535; in assay [2], -0.107; in [3], 0.369; in assay [5], 0.243; in [6] it was -0.857; in [7], 0.221. Also, the composite z-score in assay [8] is -0.0104; in assay [9], -0.293; in assay [10] it was -0.137; in [11], -0.603; in [13], -0.357; in assay [14], -0.113. For the same compound, the composite z-score in [15] was -0.327; in [16] it was -0.217; in assay [17], -0.138; in assay [18], -0.121; in assay [19] it was -0.223; in assay [20], -0.111. For the same compound, the z-score in assay [4] is 0.266 (inactive); in assay [12], -1.7.
